# Measurements: ChEMBL document CHEMBL1961873, “Compounds: GSK PKIS; Assays: Nanosyn kinase panel” (2012)
# Experiments:
# [1] = target: T1, Tyrosine-protein kinase ITK/TSK (Homo sapiens) (UniProt Q08881); conditions: at 1 µM;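 note: values are mean percent inhibition of ITK from the GSK PKIS screen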
# T1 sequence (whole entry): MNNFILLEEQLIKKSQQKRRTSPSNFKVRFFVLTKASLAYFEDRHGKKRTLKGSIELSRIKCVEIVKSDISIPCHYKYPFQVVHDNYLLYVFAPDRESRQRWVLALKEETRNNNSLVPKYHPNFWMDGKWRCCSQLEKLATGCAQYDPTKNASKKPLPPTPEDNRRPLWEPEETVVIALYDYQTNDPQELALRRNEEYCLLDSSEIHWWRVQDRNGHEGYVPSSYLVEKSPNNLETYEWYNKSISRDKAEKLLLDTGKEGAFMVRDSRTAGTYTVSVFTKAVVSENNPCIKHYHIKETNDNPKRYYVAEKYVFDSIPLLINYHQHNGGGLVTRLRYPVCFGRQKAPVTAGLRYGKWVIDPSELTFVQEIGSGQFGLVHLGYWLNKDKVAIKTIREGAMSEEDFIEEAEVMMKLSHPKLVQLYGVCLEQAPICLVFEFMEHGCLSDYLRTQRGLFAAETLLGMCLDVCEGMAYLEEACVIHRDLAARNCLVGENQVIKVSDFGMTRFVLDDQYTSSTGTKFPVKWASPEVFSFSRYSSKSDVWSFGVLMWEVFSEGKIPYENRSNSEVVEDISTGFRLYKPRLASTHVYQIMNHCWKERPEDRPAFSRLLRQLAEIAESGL
# [2] = target: Tyrosine-protein kinase JAK1 (Homo sapiens) (UniProt P23458); conditions: at 0.1 µM
# Sequence of Tyrosine-protein kinase JAK1 (Homo sapiens) (P23458 whole entry): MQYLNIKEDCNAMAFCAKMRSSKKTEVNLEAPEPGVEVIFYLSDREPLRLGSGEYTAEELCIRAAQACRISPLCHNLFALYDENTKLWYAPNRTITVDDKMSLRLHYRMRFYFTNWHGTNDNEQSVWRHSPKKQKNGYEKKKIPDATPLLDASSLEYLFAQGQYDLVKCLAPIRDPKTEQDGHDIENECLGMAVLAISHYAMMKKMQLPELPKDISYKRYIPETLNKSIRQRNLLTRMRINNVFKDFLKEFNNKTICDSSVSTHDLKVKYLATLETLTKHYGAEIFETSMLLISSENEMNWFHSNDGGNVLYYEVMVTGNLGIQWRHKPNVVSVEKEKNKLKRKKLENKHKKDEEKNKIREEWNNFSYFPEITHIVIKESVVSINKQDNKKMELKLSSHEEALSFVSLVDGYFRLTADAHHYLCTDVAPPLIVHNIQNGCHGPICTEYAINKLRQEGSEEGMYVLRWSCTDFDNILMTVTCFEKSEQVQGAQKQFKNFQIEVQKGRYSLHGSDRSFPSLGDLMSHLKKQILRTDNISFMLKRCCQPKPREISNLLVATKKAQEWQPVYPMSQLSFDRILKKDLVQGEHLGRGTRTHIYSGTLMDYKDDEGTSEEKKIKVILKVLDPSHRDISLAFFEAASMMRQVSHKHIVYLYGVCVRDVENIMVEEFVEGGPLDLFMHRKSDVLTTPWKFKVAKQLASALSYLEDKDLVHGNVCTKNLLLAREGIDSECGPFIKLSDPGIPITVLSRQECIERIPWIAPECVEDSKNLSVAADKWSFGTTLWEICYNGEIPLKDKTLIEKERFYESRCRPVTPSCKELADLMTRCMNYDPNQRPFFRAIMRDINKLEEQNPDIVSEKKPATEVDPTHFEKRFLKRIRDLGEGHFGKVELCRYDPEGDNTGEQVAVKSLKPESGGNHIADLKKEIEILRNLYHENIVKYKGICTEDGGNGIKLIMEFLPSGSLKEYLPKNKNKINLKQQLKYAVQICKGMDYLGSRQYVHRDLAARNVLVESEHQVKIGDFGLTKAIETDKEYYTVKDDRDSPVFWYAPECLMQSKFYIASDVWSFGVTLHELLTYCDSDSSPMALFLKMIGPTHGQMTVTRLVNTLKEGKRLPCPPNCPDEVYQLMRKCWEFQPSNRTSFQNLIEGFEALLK
# [3] = target: Tyrosine-protein kinase JAK1 (Homo sapiens) (UniProt P23458); conditions: at 1 µM
# [4] = target: Tyrosine-protein kinase JAK2 (Homo sapiens) (UniProt O60674); conditions: at 0.1 µM
# [5] = target: Tyrosine-protein kinase JAK2 (Homo sapiens) (UniProt O60674); conditions: at 1 µM
# [6] = target: T2, Tyrosine-protein kinase JAK3 (Homo sapiens) (UniProt P52333); conditions: at 0.1 µM
# T2 sequence (whole entry): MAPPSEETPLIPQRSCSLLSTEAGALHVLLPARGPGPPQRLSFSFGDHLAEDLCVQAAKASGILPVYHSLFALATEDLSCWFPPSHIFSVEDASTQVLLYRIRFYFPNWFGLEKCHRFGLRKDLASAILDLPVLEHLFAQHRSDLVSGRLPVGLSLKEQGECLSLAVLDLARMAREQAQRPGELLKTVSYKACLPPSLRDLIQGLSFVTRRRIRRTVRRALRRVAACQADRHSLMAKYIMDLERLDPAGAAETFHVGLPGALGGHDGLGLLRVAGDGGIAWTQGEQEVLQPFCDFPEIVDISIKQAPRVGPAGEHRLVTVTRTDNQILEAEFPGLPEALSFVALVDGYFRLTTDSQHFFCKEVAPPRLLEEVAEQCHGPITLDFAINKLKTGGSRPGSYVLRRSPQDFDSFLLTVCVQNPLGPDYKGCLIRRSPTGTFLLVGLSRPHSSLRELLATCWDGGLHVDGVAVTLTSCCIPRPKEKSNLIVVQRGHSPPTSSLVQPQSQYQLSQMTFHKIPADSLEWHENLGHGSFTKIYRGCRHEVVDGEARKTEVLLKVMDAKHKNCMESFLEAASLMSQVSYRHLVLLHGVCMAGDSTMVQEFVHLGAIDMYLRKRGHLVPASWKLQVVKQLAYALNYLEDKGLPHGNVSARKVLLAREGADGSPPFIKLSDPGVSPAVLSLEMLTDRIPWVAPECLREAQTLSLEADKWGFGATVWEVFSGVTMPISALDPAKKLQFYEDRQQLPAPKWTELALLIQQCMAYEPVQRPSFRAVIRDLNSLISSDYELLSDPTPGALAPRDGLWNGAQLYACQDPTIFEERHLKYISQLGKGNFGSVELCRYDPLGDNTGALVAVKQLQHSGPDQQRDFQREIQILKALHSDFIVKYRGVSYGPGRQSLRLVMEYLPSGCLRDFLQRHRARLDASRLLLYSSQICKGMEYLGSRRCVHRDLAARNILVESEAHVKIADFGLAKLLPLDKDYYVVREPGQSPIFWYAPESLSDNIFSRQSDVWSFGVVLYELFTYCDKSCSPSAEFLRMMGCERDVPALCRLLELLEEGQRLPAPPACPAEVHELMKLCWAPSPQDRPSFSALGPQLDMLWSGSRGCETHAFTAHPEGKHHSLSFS
# [7] = target: T2, Tyrosine-protein kinase JAK3 (Homo sapiens); conditions: at 1 µM
# [8] = target: Vascular endothelial growth factor receptor 2 (Homo sapiens) (UniProt P35968); conditions: at 0.1 µM
# Sequence of Vascular endothelial growth factor receptor 2 (Homo sapiens) (P35968 whole entry): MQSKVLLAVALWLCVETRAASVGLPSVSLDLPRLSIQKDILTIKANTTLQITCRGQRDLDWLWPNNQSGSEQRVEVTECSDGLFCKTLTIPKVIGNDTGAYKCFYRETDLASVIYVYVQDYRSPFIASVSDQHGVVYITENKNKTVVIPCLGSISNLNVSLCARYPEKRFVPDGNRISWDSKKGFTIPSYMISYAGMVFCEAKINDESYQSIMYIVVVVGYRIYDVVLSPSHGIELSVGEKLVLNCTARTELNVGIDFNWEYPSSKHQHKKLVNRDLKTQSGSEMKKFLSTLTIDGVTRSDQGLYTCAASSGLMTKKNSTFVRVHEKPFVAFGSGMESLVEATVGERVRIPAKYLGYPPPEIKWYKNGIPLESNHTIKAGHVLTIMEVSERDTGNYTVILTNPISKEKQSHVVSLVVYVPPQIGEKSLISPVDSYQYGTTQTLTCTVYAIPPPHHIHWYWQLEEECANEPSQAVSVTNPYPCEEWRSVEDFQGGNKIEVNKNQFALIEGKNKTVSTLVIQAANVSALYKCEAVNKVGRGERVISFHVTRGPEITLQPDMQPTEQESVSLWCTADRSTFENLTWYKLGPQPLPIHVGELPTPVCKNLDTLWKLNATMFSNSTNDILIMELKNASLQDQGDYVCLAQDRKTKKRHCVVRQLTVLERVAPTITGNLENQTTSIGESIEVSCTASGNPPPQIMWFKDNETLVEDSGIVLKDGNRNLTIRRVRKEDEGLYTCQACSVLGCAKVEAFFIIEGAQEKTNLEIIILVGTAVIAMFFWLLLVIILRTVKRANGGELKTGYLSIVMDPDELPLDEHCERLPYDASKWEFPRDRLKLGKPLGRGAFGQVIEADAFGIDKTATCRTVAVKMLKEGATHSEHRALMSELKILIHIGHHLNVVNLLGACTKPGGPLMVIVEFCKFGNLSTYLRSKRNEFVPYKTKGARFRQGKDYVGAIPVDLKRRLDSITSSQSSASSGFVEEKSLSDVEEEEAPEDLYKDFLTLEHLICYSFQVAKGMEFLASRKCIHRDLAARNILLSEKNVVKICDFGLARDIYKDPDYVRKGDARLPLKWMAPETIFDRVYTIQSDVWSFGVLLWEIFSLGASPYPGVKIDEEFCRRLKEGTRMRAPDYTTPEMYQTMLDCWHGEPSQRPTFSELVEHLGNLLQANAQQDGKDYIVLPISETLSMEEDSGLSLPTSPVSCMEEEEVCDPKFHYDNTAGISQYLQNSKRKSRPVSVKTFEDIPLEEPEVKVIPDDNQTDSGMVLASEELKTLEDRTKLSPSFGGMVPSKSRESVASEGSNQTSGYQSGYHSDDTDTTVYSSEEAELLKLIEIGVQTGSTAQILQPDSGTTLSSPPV
# [9] = target: Vascular endothelial growth factor receptor 2 (Homo sapiens) (UniProt P35968); conditions: at 1 µM
# [10] = target: Mast/stem cell growth factor receptor Kit (Homo sapiens) (UniProt P10721); conditions: at 0.1 µM
# Sequence of Mast/stem cell growth factor receptor Kit (Homo sapiens) (P10721 whole entry): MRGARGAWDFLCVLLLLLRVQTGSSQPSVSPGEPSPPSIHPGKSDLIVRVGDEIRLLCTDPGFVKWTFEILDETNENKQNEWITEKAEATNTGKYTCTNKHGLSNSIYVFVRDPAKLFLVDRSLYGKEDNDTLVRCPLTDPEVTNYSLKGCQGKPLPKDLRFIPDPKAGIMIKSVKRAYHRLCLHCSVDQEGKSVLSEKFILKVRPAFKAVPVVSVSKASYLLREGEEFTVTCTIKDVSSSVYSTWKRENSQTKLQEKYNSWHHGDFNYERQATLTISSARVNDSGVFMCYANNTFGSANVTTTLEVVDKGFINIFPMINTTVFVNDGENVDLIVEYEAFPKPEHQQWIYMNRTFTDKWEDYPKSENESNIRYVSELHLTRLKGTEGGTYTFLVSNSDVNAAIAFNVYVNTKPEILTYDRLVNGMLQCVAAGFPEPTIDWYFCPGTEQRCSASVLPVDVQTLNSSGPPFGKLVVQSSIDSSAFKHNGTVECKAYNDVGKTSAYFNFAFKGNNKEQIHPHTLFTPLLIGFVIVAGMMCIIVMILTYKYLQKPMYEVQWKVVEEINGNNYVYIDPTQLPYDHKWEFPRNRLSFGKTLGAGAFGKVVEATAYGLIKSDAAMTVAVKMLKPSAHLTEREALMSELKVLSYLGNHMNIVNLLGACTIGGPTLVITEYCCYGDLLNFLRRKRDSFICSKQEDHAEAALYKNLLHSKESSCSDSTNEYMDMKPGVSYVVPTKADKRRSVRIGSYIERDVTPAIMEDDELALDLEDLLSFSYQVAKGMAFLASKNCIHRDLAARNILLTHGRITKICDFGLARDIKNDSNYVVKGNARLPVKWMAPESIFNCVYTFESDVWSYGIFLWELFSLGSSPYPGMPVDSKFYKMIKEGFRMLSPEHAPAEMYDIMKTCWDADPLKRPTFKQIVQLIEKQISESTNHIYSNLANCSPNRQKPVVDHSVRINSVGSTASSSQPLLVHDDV
# [11] = target: Mast/stem cell growth factor receptor Kit (Homo sapiens) (UniProt P10721); conditions: at 1 µM
# [12] = tested on: Mast/stem cell growth factor receptor Kit (Homo sapiens), P10721 [D816V]; conditions: at 0.1 µM
# Sequence of Mast/stem cell growth factor receptor Kit (Homo sapiens), P10721 [D816V] (P10721 whole entry D816V): as the sequence (P10721 whole entry) above, with D816V counted along it
# [13] = tested on: Mast/stem cell growth factor receptor Kit (Homo sapiens), P10721 [D816V]; conditions: at 1 µM
# [14] = tested on: Mast/stem cell growth factor receptor Kit (Homo sapiens), P10721 [T670I]; conditions: at 0.1 µM
# Sequence of Mast/stem cell growth factor receptor Kit (Homo sapiens), P10721 [T670I] (P10721 whole entry T670I): as the sequence (P10721 whole entry) above, with T670I counted along it
# [15] = tested on: Mast/stem cell growth factor receptor Kit (Homo sapiens), P10721 [T670I]; conditions: at 1 µM
# [16] = tested on: Mast/stem cell growth factor receptor Kit (Homo sapiens), P10721 [V560G]; conditions: at 0.1 µM
# Sequence of Mast/stem cell growth factor receptor Kit (Homo sapiens), P10721 [V560G] (P10721 whole entry V560G): as the sequence (P10721 whole entry) above, with V560G counted along it
# [17] = tested on: Mast/stem cell growth factor receptor Kit (Homo sapiens), P10721 [V560G]; conditions: at 1 µM
# [18] = target: Tyrosine-protein kinase Lck (Homo sapiens) (UniProt P06239); conditions: at 0.1 µM
# Sequence of Tyrosine-protein kinase Lck (Homo sapiens) (P06239 2-509 limits assumed): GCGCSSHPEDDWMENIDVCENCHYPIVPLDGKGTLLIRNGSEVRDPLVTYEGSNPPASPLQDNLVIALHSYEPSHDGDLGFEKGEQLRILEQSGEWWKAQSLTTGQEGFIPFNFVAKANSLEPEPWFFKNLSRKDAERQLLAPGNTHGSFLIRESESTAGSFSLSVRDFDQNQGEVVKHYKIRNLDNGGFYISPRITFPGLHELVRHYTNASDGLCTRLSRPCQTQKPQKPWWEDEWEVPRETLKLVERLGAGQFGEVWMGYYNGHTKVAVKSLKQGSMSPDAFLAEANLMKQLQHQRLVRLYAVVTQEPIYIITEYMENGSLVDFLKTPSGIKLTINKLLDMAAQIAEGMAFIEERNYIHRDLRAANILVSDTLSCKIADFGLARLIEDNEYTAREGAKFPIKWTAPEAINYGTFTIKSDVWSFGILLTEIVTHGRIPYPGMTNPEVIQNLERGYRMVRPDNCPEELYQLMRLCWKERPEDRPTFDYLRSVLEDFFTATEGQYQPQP
# [19] = target: Tyrosine-protein kinase Lck (Homo sapiens) (UniProt P06239); conditions: at 1 µM
# [20] = target: Leukocyte tyrosine kinase receptor (Homo sapiens) (UniProt P29376); conditions: at 0.1 µM
# Sequence of Leukocyte tyrosine kinase receptor (Homo sapiens) (P29376 whole entry): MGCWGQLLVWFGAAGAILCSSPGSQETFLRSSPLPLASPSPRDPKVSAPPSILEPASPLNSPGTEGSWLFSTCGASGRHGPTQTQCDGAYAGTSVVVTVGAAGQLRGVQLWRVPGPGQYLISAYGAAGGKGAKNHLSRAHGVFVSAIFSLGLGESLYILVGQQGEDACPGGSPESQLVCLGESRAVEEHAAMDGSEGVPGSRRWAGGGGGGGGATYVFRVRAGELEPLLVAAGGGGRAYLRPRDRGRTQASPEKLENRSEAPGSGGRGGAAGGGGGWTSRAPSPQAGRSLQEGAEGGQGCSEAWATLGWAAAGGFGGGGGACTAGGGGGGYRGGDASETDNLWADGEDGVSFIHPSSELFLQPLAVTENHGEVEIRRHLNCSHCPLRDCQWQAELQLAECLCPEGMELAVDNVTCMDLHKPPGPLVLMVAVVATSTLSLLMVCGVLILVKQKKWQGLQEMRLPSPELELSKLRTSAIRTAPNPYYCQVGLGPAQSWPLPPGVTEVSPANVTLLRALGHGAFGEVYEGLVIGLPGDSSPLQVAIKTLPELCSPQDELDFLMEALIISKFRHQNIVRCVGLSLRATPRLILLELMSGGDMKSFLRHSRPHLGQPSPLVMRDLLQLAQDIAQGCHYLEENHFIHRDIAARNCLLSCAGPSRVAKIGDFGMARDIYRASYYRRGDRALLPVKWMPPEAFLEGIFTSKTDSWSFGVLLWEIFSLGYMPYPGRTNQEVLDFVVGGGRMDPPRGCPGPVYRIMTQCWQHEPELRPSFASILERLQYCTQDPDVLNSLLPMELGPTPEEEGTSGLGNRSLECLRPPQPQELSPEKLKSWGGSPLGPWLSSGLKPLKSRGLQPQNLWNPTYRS
SMILES,inhibition [1] [%],inhibition [2] [%],inhibition [3] [%],inhibition [4] [%],inhibition [5] [%],inhibition [6] [%],inhibition [7] [%],inhibition [8] [%],inhibition [9] [%],inhibition [10] [%],inhibition [11] [%],inhibition [12] [%],inhibition [13] [%],inhibition [14] [%],inhibition [15] [%],inhibition [16] [%],inhibition [17] [%],inhibition [18] [%],inhibition [19] [%],inhibition [20] [%]
Cn1c(-c2nonc2N)nc2cnccc21,1.68,4.75,2.08,1.45,1.42,-1.06,-0.29,4.81,12.2,4.67,5.33,1.72,2.94,2.83,2.49,-0.55,-0.31,2.46,3.49,2.56
CS(=O)(=O)Nc1ccc(-c2cc(-c3ccccc3)cc(C(N)=O)c2N)cc1,0.76,0.16,2.62,0.9,3.86,-0.01,0.58,1.74,4.53,3.8,21,-0.43,-0.86,-1.07,4.26,-0.45,-2.55,1.3,2.43,2.46
Fc1cccc(COc2ccc(Nc3ncncc3C#Cc3ccccc3)cc2Cl)c1,1.93,2.37,14.7,1.34,2.01,-1.12,0.1,5.83,6.38,3.62,7.97,9.06,7.92,3.83,6.38,-1.39,-0.04,1.72,2,4.37
N#Cc1cccc(Nc2ncc(-c3ccccc3)o2)c1,2.42,0.52,10.7,0.78,0.35,-1.06,-0.94,3.11,11,19.9,79.6,1.87,2.5,2.85,35.8,4.29,23.8,2.79,1.76,4.04
CS(=O)(=O)CCNCc1ccc(-c2ccc3ncnc(Nc4ccc(OCc5ccccc5)cc4)c3c2)o1,2.16,6.4,5.72,1.29,0.35,-2,-1.45,3.83,6.56,2.46,8.96,2.54,2.47,3.32,4.61,4.25,1.48,4.19,22,4.28
COC(=O)Nc1nc2ccc(Oc3ccc(NC(=O)Nc4cc(C(F)(F)F)ccc4F)cc3)cc2s1,2.72,0.07,9.06,1.98,7.31,-0.26,0.75,69.8,85.1,17.9,73.9,-1.16,-0.29,14.4,46.7,19.8,73.7,15.2,47.1,1.83
